Most compounds without a hit are left out; they make up all but 5.7% or so of the library.
Giardia killer – Giardia lamblia killing. Giardia lamblia trophozoite viability. activity change, % at 7.66 µM, hits read low. 340,000 compounds, 0.15% hits. AID 540267; in the data active means activity change below about -80%; inconclusive means between about -30% and that limit;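 further: parasites exposed to compound for two days anaerobically before the ATP read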
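Killing of trophozoites was scored by loss of ATP luminescence after a 48 hrs anaerobic exposure to compounds at 37 deg C, using 100 cells per well.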
KB-V1 MDR tox – kills drug-selected multidrug resistant KB-V1 cells; Potency, µM (top dose mostly 46.1 µM), actives largely listed as cytotoxic; 400,000 compounds, 3.4% hits; KB-V1 MDR cells viability, CellTiter-Glo, 72 h; further: nearly all actives have a fitted effect of over 60% in size
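Potencies derive from concentration-effect curves fitted to normalized luminescence (CellTiter-Glo) of KB-V1 cells treated for 72 h at 37 degrees C in phenol-red-free DMEM containing 10% FBS.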
PI4K2A inh – inhibitors of human PI4K2A; 420,000 compounds, 0.13% hits; AID 1346378; Q9BTU6; activity change, negative = inhibition, % at 76.9 µM; purified PI4K2A, ADP-Glo luminescence, 1 h; stronger effect = lower value; in the data active means activity change below about -50%; inconclusive means mostly about -30% to -49%
Target sequence (Q9BTU6 whole entry, looked up): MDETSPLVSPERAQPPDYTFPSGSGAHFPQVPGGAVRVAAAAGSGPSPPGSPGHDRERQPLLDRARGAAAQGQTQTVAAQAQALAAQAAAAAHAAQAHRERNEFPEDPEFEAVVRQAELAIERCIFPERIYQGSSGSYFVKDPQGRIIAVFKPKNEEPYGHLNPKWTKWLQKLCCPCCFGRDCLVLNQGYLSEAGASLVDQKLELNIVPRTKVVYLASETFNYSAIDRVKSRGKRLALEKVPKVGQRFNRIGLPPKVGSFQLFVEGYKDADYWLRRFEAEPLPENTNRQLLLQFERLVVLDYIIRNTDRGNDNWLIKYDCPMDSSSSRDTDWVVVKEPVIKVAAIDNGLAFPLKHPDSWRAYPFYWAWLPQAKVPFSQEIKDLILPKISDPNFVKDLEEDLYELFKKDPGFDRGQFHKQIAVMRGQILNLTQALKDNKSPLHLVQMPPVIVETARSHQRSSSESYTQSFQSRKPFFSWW
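In this quantitative HTS, ADP production by PI4K2A was quantified luminescently after 1 h at ambient temperature; 100 microM adenosine served as plate-quality control.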
A549 tox – kills or reduces viability of A549 cells in Nrf2 counter-screen; A549 ARE-Fluc cells, CellTiter-Fluor viability, 18-24 h; Potency, µM (titrated, usually from 46 µM), actives largely listed as inhibitors; 390,000 compounds, 0.16% hits; AID 504648
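Cytotoxicity counterscreen: CellTiter-Fluor fluorescence was measured in A549 ARE_Fluc cells after 18-24 h of compound exposure in a concentration series. The subsequent BugLite luminescent read reports ARE-luciferase activity.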
KB-3-1 tox – KB-3-1 parental cell cytotoxicity; KB-3-1 viability, CellTiter-Glo ATP luminescence, 72 h; Potency, µM (highest dose often 46.1 µM), usual class: cytotoxic; 400,000 compounds, 1.4% hits; further: nearly all actives have a fitted effect of over 60% in size
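Parental KB-3-1 viability, qHTS format: 72 h compound exposure, 37 °C; CellTiter-Glo; media-only wells and DMSO plates as controls; concentration-effect fits on corrected data.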
Nrf2 inh – Nrf2 pathway inhibition. Potency, µM (highest dose often 46 µM), most hits filed as inhibitors. A549 ARE-Fluc reporter, luciferase luminescence, 18-24 h. 360,000 compounds, 2.1% hits; further: nearly all actives have a fitted effect of over 60% in size
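A549 ARE_Fluc cells, 5000/well, 5% FBS OPTI-MEM; compounds in dose-response, 18-24 h at 37 °C/5% CO2; CellTiter-Fluor viability read (Ex 405/Em 525), then BugLite luciferase luminescence = Nrf2 activity.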
Large screens that a line does not name were inactive; ! = not confirmed by another sample. Unless noted, the call rests on the fitted dose curve; in most records, active means well fitted curve in the direction sought with a large enough effect; inconclusive means small, poorly fitted or top-dose-only effect, or another doubt; inactive means no such curve, though single readings can be large; an effect the other way counts as inactive or inconclusive.

COCC(=O)O[C@]1(CCN(C)CCCc2nc3ccccc3[nH]2)CCc2cc(F)ccc2[C@@H]1C(C)C	KB-V1 MDR tox 14.6µM, KB-3-1 tox inconclusive
Cc1ccc(C(=O)NCCSC(C)(C)C)cc1	PI4K2A inh -59 (no result: Nrf2 inh)
Cc1nc2ccc(NC(=O)c3ccc(S(=O)(=O)N(C)C)cc3)cc2s1	Nrf2 inh inconclusive
CC(C)CN1C(=O)[C@@]2(CC(=O)N(C)C2c2ccccc2)c2cc(-n3cc(CCCC#N)nn3)ccc21 (stereo not given in full)	none (no result: Giardia killer, KB-V1 MDR tox, A549 tox, KB-3-1 tox, Nrf2 inh)
S=c1[nH]nc(-c2ccc3ccccc3n2)n1-c1cc(Cl)cc(Cl)c1	KB-V1 MDR tox 16µM
CN(C)S(=O)(=O)c1cccc(-c2cn3cc(Cl)ccc3n2)c1	KB-V1 MDR tox 16.4µM (no result: Nrf2 inh)
COc1cccc(C(=O)NNC(=S)NC2CCCCC2)c1	KB-V1 MDR tox 23.1µM
CCN(CC)S(=O)(=O)c1ccc(NC(=O)C2c3ccccc3Oc3ccccc32)cc1	KB-V1 MDR tox 18µM
Cc1oc(-c2cccc3ccccc23)nc1CN1CCN(c2ncnc3ccccc23)CC1	KB-V1 MDR tox inconclusive, A549 tox inconclusive, KB-3-1 tox inconclusive, Nrf2 inh 18µM
O=C(c1cccc2ccccc12)N1CCN(S(=O)(=O)c2ccccc2)CC1	none (no result: PI4K2A inh)
O=C(c1cc2ccccc2oc1=O)N(Cc1cccs1)Cc1cccs1	none
COc1ccc(CCNC(=O)CSc2nnc(-c3ccc(F)cc3)c3ccccc23)cc1OC	KB-V1 MDR tox 7.3µM
Cc1ccc(C(=O)NCCc2cc3ccc(C)c(C)c3[nH]c2=O)cc1[N+](=O)[O-]	KB-V1 MDR tox 4.11µM
CC1=CSC2=NC(=O)/C(=C\c3cccn3-c3ccc([N+](=O)[O-])cc3)C(=N)N12	KB-V1 MDR tox 2.9µM, A549 tox inconclusive, Nrf2 inh inconclusive
O=C(Nc1cccc(Cl)c1Cl)c1csc([C@@H]2O[C@H](CO)[C@H](O)[C@H](O)[C@H]2O)n1	KB-V1 MDR tox inconclusive (no result: Giardia killer, A549 tox, Nrf2 inh)
CCOC(=O)c1c(C)nc2sc3c(=O)n(-c4ccc(C(C)=O)cc4)nnc3c2c1-c1ccc(OC)cc1	KB-V1 MDR tox inconclusive, Nrf2 inh 14.6µM
Cc1ccccc1NC(=O)N1CCCC(c2nc(-c3ccc(F)cc3)no2)C1 (stereo not given)	KB-V1 MDR tox 14.6µM
O=S(=O)(CCSc1nc2ccccc2s1)c1nc2ccccc2s1	KB-V1 MDR tox inconclusive, KB-3-1 tox inconclusive, Nrf2 inh inconclusive
CCCCCc1ccc(OCCCC[n+]2ccc(C)cc2)c(CCCCC)c1	KB-3-1 tox 5.8µM, Nrf2 inh 10µM
COc1ccc(C2CC(c3cccs3)=NN2C(=O)CSc2nc3c(cnn3-c3ccccc3)c(=O)[nH]2)cc1 (stereo not given)	KB-3-1 tox inconclusive, Nrf2 inh 16.4µM
COc1ccc(OC)c(NC(=O)c2ccc(CSc3nnc(C)s3)cc2)c1	Nrf2 inh 26µM
O=C(c1cc2ccccc2oc1=O)N(Cc1ccco1)Cc1cccs1	KB-V1 MDR tox 5.17µM
CC(=O)CC[C@H]1CC[C@]2(CCCN(C(=O)c3ccccc3)C2)O1	none (no result: Giardia killer, KB-V1 MDR tox, A549 tox, KB-3-1 tox, Nrf2 inh)
O=C(c1ccccc1Br)N1CCN(c2ccccn2)CC1	none
CC1CC(C)CN(C(=O)C2CCN(c3cncnc3)CC2)C1 (stereo not given)	none (no result: Giardia killer, KB-V1 MDR tox, A549 tox, KB-3-1 tox, Nrf2 inh)
Nn1cnnc1N/N=C/c1ccc(F)cc1	PI4K2A inh inconclusive
Cc1ccccc1NC(=O)N1CCCC(c2nc(-c3ccc(C(C)C)cc3)no2)C1 (stereo not given)	A549 tox inconclusive, KB-3-1 tox 18.4µM, Nrf2 inh 5.8µM
COC(=O)[C@@]1(Cc2ccc(OC)cc2)[C@H]2c3cc(C(=O)N4CCCC4)n(Cc4cc(C)n(C)n4)c3C[C@H]2CN1C(=O)c1ccccc1	none (no result: Giardia killer, A549 tox, Nrf2 inh)
COC(=O)c1sccc1-c1ccc(C(=O)Nc2ccccc2)o1	KB-V1 MDR tox 13µM, KB-3-1 tox inconclusive, Nrf2 inh inconclusive
O=C(N/N=C/c1ccc(F)cc1)c1c(O)c2ccccc2[nH]c1=O	KB-V1 MDR tox 10.3µM, KB-3-1 tox inconclusive

Bioassay records: PubChem BioAssay, National Center for Advancing Translational Sciences (NCATS)
